Measurements published in the supplement of paper PMC8371130.
Where a name gives a salt, the structure may show the parent alone.

Test system: HL-1
Experiment: relative cell viability (CellTiter-Glo) vs DMSO control (% of DMSO control); higher = more viable cells
In short: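 HL-1 mouse atrial cardiomyocytes were plated in 384-well plates at 1000 cells per well together with compounds at 40, 200, 1000 or 5000 nM in 0.01% DMSO. One day later, cells went to a hypoxic workstation (1% O2) for 48 h, then were reoxygenated for 24 h in a normal incubator, or stayed in normoxia for the same time. Cell viability was read by CellTiter-Glo luminescence and normalised to vehicle-treated control cells.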

[1] = oxygen condition: hypoxia 48 h (1% O2) + reoxygenation 24 h, 40 nM
[2] = oxygen condition: hypoxia 48 h (1% O2) + reoxygenation 24 h, 200 nM
[3] = oxygen condition: hypoxia 48 h (1% O2) + reoxygenation 24 h, 1000 nM
[4] = oxygen condition: hypoxia 48 h (1% O2) + reoxygenation 24 h, 5000 nM
[5] = oxygen condition: normoxia 72 h, 40 nM
[6] = oxygen condition: normoxia 72 h, 200 nM
[7] = oxygen condition: normoxia 72 h, 1000 nM
[8] = oxygen condition: normoxia 72 h, 5000 nM

Row | SMILES | relative cell viability [1] | relative cell viability [2] | relative cell viability [3] | relative cell viability [4] | relative cell viability [5] | relative cell viability [6] | relative cell viability [7] | relative cell viability [8]
1 | CCN(C)C(=O)Oc1cccc([C@H](C)N(C)C)c1 [Rivastigmine tartrate] | 105 | 102 | 110 | 109 | 99.9 | 106 | 108 | 105
2 | NCCc1c[nH]c2ccc(O)cc12 [Serotonin HCl] | 102 | 96.6 | 99.8 | 107 | 101 | 101 | 100 | 113
3 | O=P1(NCCCl)OCCCN1CCCl (stereo unspecified) [Ifosfamide] | 110 | 117 | 124 | 109 | 103 | 101 | 117 | 112
4 | COc1ccc(OC)c(C(O)C(C)N)c1 (stereo unspecified) [Methoxamine HCl] | 107 | 102 | 101 | 102 | 102 | 105 | 80.9 | 123
5 | CC(C)NCC(O)c1ccccc1Cl (stereo unspecified) [Clorprenaline HCL] | 104 | 102 | 106 | 117 | 105 | 102 | 103 | 108
6 | COc1ccc(C(CN(C)C)C2(O)CCCCC2)cc1 (stereo unspecified) [Venlafaxine] | 97.2 | 96.1 | 101 | 102 | 102 | 96.1 | 99.5 | 108
7 | CCC1(c2ccc(N)cc2)CCC(=O)NC1=O (stereo unspecified) [Aminoglutethimide] | 104 | 99.3 | 89.1 | 72.3 | 99.4 | 93.8 | 92.1 | 66.7
8 | CC[N+]1(C)CCCC(OC(=O)C(O)(c2ccccc2)c2ccccc2)C1 (stereo unspecified) [Pipenzolate Bromide] | 101 | 98.3 | 102 | 105 | 100 | 111 | 101 | 116
9 | C#C[C@]1(O)C=C[C@H]2[C@@H]3CCC4=CC(=O)CC[C@@H]4[C@H]3CC[C@@]21CC [Gestodene] | 102 | 100 | 109 | 107 | 111 | 103 | 105 | 106
10 | OC(c1ccccc1)(c1ccccc1)C1CCNCC1 [Azacyclonol] | 104 | 104 | 106 | 108 | 108 | 101 | 104 | 115
11 | CNC1CC(N)C(O)C(OC2OC(CO)C(O)C3OC4(OC(C(N)CO)C(O)C(O)C4O)OC23)C1O (stereo unspecified) [Hygromycin B] | 108 | 102 | 107 | 110 | 104 | 106 | 110 | 106
12 | O=C(O)c1nn(Cc2ccc(Cl)cc2Cl)c2ccccc12 [Lonidamine] | 104 | 105 | 109 | 111 | 111 | 102 | 122 | 112
13 | CN1C(=O)COc2c(C(=O)NC3CN4CCC3CC4)cc(Cl)cc21 (stereo unspecified) [Azasetron HCl] | 98.7 | 97.9 | 105 | 106 | 94.8 | 98.3 | 110 | 107
14 | O=C(O[C@H]1C[C@H]2CC[C@@H](C1)[N+]21CCCC1)C(O)(c1ccccc1)c1ccccc1 [Trospium chloride] | 95 | 98.6 | 90.1 | 105 | 103 | 95.1 | 95.8 | 101
15 | Cc1cccc(C)c1NC1=NCCCS1 [Xylazine HCl] | 99.5 | 101 | 103 | 107 | 106 | 98.1 | 102 | 105
16 | C=C1C[C@@H]2[C@H](CC[C@]3(C)C(=O)CC[C@@H]23)[C@@]2(C)C=CC(=O)C=C12 [Exemestane] | 108 | 98.9 | 107 | 105 | 107 | 106 | 124 | 112
17 | CCC1(c2cccc(O)c2)CCCCN(C)C1 (stereo unspecified) [Meptazinol HCl] | 97.8 | 103 | 103 | 109 | 97.7 | 98.3 | 102 | 108
18 | N.N.[Cl][Pt][Cl] [Cisplatin] | 91.6 | 77.8 | 80.1 | 111 | 82.7 | 80.6 | 89.5 | 110
19 | CN1c2ccccc2C(NCCCCCCC(=O)O)c2ccc(Cl)cc2S1(=O)=O (stereo unspecified) [Tianeptine sodium] | 106 | 105 | 108 | 106 | 98.8 | 103 | 104 | 110
20 | C[C@]12CC[C@H]3[C@@H](CC[C@@]45O[C@@H]4C(O)=C(C#N)C[C@]35C)[C@@H]1CC[C@@H]2O [Trilostane] | 101 | 104 | 108 | 107 | 113 | 116 | 102 | 108
21 | CC[C@@H](C(N)=O)N1CCCC1=O [Levetiracetam] | 113 | 109 | 118 | 113 | 109 | 113 | 116 | 117
22 | C[N+]1(C)[C@@H]2C[C@@H](OC(=O)[C@H](CO)c3ccccc3)C[C@H]1[C@@H]1O[C@@H]12 [Methscopolamine] | 99.5 | 101 | 100 | 106 | 97.5 | 101 | 101 | 101
23 | O=c1[nH]c2ccccc2n1CCCN1CCC(n2c(=O)[nH]c3cc(Cl)ccc32)CC1 [Domperidone] | 104 | 105 | 102 | 109 | 100 | 98.5 | 101 | 113
24 | O=C(O[C@H]1C[N+]2(CCCOc3ccccc3)CCC1CC2)C(O)(c1cccs1)c1cccs1 [Aclidinium Bromide] | 104 | 108 | 108 | 110 | 103 | 115 | 106 | 121
25 | CN(C)C(=O)Oc1cccc([N+](C)(C)C)c1 [Neostigmine bromide] | 106 | 100 | 97.4 | 113 | 101 | 105 | 103 | 109
26 | O=P1(N(CCCl)CCCl)NCCCO1 (stereo unspecified) [Cyclophosphamide monohydrate] | 100 | 94.2 | 97.1 | 108 | 104 | 97 | 106 | 111
27 | CCC(COC(=O)c1cc(OC)c(OC)c(OC)c1)(c1ccccc1)N(C)C (stereo unspecified) [Trimebutine] | 104 | 95.7 | 100 | 103 | 98.5 | 98.1 | 101 | 104
